Screening data as filed in PubChem BioAssay.
The sample as a whole holds a higher share of hits than the screen did.
SARS PLpro yeast: qHTS of Yeast-based Assay for SARS-CoV PLP. S. cerevisiae expressing SARS-CoV PLpro, growth rescue. Potency, µM (top dose mostly 32.9 µM), without a hit: top-dose activity, positive = growth rescue, actives largely listed as activators. actives 0.19% (n = 330,000). AID 485353, 2010; further: potency means the concentration at half of the fitted maximal effect; 0% is about no effect; nearly all actives have a fitted effect of over 55% in size
TbPYK inhibitor: qHTS of Trypanosoma Brucei Inhibitors | AID 624173, 2012 | TbPYK enzyme, Kinase-Glo Plus ATP luminescence, 45 min | Potency, µM (highest dose often 76.8 µM), for inactives: at the highest dose activity, negative = inhibition, most hits filed as inhibitors | actives 0.12% (n = 410,000) | pyruvate kinase (Trypanosoma brucei), Q57TT1; active means well fitted curve in the direction sought with a large enough effect; inconclusive means small, poorly fitted or top-dose-only effect, or another doubt; inactive means no such curve, though single readings can be large; an effect the other way counts as inactive or inconclusive; further: potency means the concentration at half of the fitted maximal effect; on the % scale 0 is the no-effect control and ±100 the full control effect; nearly all actives have a fitted effect of over 50% in size
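Quantitative HTS: titrated library compounds versus trypanosomal pyruvate kinase in TEA buffer (pH 7.2) containing KCl, MgCl2, BSA and Tween-20. Reactions were initiated with ADP, 130 uM final. Kinase-Glo Plus luminescence was read after 45 min at RT.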
NS1 inh: qHTS Assay for Inhibitors of Influenza NS1 Protein Function | AID 2326, 2010 | Potency, µM (titrated, usually from 46.1 µM), for inactives: at the top dose activity, positive = more growth | actives 0.4% (n = 270,000); further: potency means the concentration at half of the fitted maximal effect; actives are rising curves; nearly all actives have a fitted effect of over 50% in size
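Recovery from NS1-induced slow growth read by OD600 in budding yeast switched to galactose assay medium (pH 6.0, -URA) at 1:100 dilution. Compound 23 nl per well; the matching strain lacking NS1 serves as control.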
LmPK inh: qHTS Assay for Inhibitors of Leishmania Mexicana Pyruvate Kinase (LmPK); Q27686; purified LmPK, Kinase-Glo ATP luminescence, 1 h; Potency, µM (titrated, usually from 57.5 µM), without a hit: top-dose activity change, negative = inhibition, actives largely listed as inhibitors; actives 0.37% (n = 290,000); active means well fitted curve in the direction sought with a large enough effect; inconclusive means small, poorly fitted or top-dose-only effect, or another doubt; inactive means no such curve, though single readings can be large; an effect the other way counts as inactive or inconclusive; further: potency means the concentration at half of the fitted maximal effect; on the % scale 0 is the no-effect control and ±100 the full control effect
Target sequence (Q27686 whole entry, looked up): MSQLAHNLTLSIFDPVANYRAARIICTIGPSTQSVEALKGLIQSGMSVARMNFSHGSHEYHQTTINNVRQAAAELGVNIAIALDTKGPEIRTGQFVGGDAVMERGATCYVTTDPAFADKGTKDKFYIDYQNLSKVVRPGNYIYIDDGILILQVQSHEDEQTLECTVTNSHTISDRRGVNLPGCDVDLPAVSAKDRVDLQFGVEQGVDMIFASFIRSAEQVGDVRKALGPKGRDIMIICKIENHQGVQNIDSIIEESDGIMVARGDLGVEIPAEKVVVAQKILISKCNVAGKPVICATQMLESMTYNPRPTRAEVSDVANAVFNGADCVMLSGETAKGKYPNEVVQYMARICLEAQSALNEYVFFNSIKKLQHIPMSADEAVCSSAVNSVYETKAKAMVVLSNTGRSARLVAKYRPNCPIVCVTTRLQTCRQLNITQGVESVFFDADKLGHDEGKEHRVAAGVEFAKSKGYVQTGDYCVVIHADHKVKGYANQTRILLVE
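Screened at intermediate enzyme activity to detect both inhibitors and activators: LmPK at 0.1 nM, with a 0.5 nM enzyme column as activation reference. PEP 0.5 mM, ADP 0.1 mM; ATP detected by luminescence after 1 h.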
Shiga toxin inh: A qHTS for Small Molecule Inhibitors of Shiga Toxin | AID 2315, 2010 | inhibition, % at 38.7 µM | Vero cells, Shiga toxin protein synthesis inhibition reporter | actives 9.2% (n = 290,000); in the data active means inhibition mostly above about 28%, no sharp cut-off; inactive means mostly below about 43%; further: 0% is about no effect
Cycloheximide cs: Cycloheximide Counterscreen for Small Molecule Inhibitors of Shiga Toxin; actives 12% (n = 300,000); max response, %; cell reporter, cycloheximide protein synthesis inhibition counterscreen; in the data active means max response mostly above about 13%, no sharp cut-off; inactive means mostly below about 14%; further: read at 38.3 µM for the half of the compounds with a filed dose; 0% is about no effect
* = called active by the depositor. Unless noted, the call rests on the fitted dose curve.

For Brc1cccc(CN2CCN(c3ncccn3)CC2)c1 the results were SARS PLpro yeast 0%, TbPYK inhibitor 5%, NS1 inh -3%, LmPK inh -7%, Shiga toxin inh 2 and Cycloheximide cs -1.
For CCCCN=Cc1sc2ccc(OCC)cc2c1O the results were SARS PLpro yeast -13%, TbPYK inhibitor -12%, NS1 inh -6%, LmPK inh 9%, Shiga toxin inh 67* and Cycloheximide cs 69*.
Screening CC(C)c1nnc(NC(=O)c2nc(SCc3ccc(F)cc3)ncc2Cl)s1 returned TbPYK inhibitor 1%.
For COc1cccc(NC(=O)Nc2ccc(Br)cn2)c1 the results were SARS PLpro yeast 0%, TbPYK inhibitor 1%, NS1 inh -3%, LmPK inh 4%, Shiga toxin inh 78* and Cycloheximide cs 26*.
For COc1cc(/C=N/NC(=O)c2cc(-c3cccs3)nc3ccccc23)ccc1O the results were SARS PLpro yeast 0%, TbPYK inhibitor -1%, NS1 inh 3%, LmPK inh -8%, Shiga toxin inh 45* and Cycloheximide cs 15.
O=C(CSc1nc2ccccc2c(=O)n1Cc1ccco1)Nc1cccc(O)c1 was read as SARS PLpro yeast 1%, TbPYK inhibitor -12%, NS1 inh 4%, LmPK inh 6%, Shiga toxin inh 43 and Cycloheximide cs 19*.
`CCOC(=O)N/N=C\C=C\c1ccc2c(c1)OCO2` gave SARS PLpro yeast -12%, TbPYK inhibitor -7%, NS1 inh -7%, LmPK inh -7%, Shiga toxin inh 58 and Cycloheximide cs 35*.
Screening COc1ccc2nc(N3CCCC(C(=O)NCCCN4C(C)CCCC4C)C3)sc2c1 (centres undefined) returned SARS PLpro yeast 5%, TbPYK inhibitor -3%, NS1 inh -1%, LmPK inh 1%, Shiga toxin inh 40 and Cycloheximide cs 20*.
For N#C/C(=C\c1cn(Cc2cccc(F)c2)c2ccccc12)C(=O)NCc1ccco1 the results were SARS PLpro yeast 15%, TbPYK inhibitor -5%, NS1 inh 15%, LmPK inh 0%, Shiga toxin inh 28* and Cycloheximide cs 25*.
`c1cc(Nc2cccc3nccnc23)c2nccnc2c1` gave SARS PLpro yeast 0%, TbPYK inhibitor -5%, NS1 inh -3%, LmPK inh -4%, Shiga toxin inh -9 and Cycloheximide cs -2.
Screening CCCCOc1ccc(CN2CCCCC2)cc1 returned SARS PLpro yeast 3%, TbPYK inhibitor -3%, NS1 inh 4%, LmPK inh 3%, Shiga toxin inh 45* and Cycloheximide cs 17*.
Screening O=C(Nc1ccccc1OCc1cc(=O)n2ccccc2n1)c1cccc(Br)c1 returned TbPYK inhibitor 1%.
For COc1cc(C)ccc1OCc1cc(C(=O)NC2CCOCC2)no1 the results were TbPYK inhibitor -5%.
C=C(C)CN1C(=O)C2(OCCO2)c2cc(Br)ccc21 was read as TbPYK inhibitor -5%.
CCOC(=O)C1CCN(C(=O)COc2ccc(Br)cc2)CC1 was read as SARS PLpro yeast 1%, TbPYK inhibitor -4%, NS1 inh -11%, LmPK inh -2%, Shiga toxin inh 37 and Cycloheximide cs -2.
Cc1ccc(C(=O)NCc2nc3ccccc3[nH]2)o1 was read as SARS PLpro yeast -4%, TbPYK inhibitor 0%, NS1 inh 3%, LmPK inh -7%, Shiga toxin inh 97* and Cycloheximide cs 34*.
CCOc1cc(/C=N/NC(=O)c2cccnc2)ccc1O was read as SARS PLpro yeast 0%, TbPYK inhibitor 5%, NS1 inh 11%, LmPK inh -2%, Shiga toxin inh 42 and Cycloheximide cs 9.
CCOC(=O)c1csc(COc2ccccc2Cl)n1 was read as SARS PLpro yeast 1%, TbPYK inhibitor -7%, NS1 inh -7%, LmPK inh -4%, Shiga toxin inh 52* and Cycloheximide cs 32*.
For O=C(/C=C/c1ccc2c(c1)OCO2)Nc1nc2ccc(F)cc2s1 the results were SARS PLpro yeast 1%, TbPYK inhibitor -5%, NS1 inh 0%, LmPK inh -5%, Shiga toxin inh 63* and Cycloheximide cs 22*.
Screening COc1cc2c(cc1OC)C(C)N(C(=O)Cc1ccc(C(F)(F)F)cc1)CC2 (centres undefined) returned SARS PLpro yeast -2%, TbPYK inhibitor -6%, NS1 inh 0%, LmPK inh 4%, Shiga toxin inh -3 and Cycloheximide cs 6.
COc1cc(NS(=O)(=O)c2ccc(C(=O)O)cc2)c2nc(C)ccc2c1 was read as Shiga toxin inh -2 and Cycloheximide cs -2.
For Cc1c(C)n(CCN(C)C)c2ncnc(NCc3ccccc3)c12 the results were SARS PLpro yeast 1%, TbPYK inhibitor 5%, NS1 inh -1%, LmPK inh -1%, Shiga toxin inh 3 and Cycloheximide cs -3.
Screening O=C(CCSc1nc(-c2ccco2)cc(C(F)(F)F)n1)NCCc1ccccc1 returned SARS PLpro yeast -2%, TbPYK inhibitor -6%, NS1 inh -14%, LmPK inh 4%, Shiga toxin inh 54 and Cycloheximide cs 33*.
COc1ccc(CNC(=O)c2csc(Cc3ccccc3)n2)cc1 was read as SARS PLpro yeast inconclusive, TbPYK inhibitor 0%, NS1 inh -12%, LmPK inh 3%, Shiga toxin inh 64* and Cycloheximide cs 21*.
COc1ccc(C(CNC(=O)CCNC(=O)c2ccccc2OC)N2CCCC2)cc1 (centres undefined) was read as SARS PLpro yeast 1% and TbPYK inhibitor -10%.
O=C(CCS(=O)(=O)c1cccs1)N1CCN(c2ccc(F)cc2)CC1 was read as SARS PLpro yeast -25%, TbPYK inhibitor -12%, NS1 inh -11%, LmPK inh 3%, Shiga toxin inh 79* and Cycloheximide cs 41*.
Screening CC(=O)Nc1cc(Cl)c(N=Cc2ccc(O)cc2O)cc1Cl returned SARS PLpro yeast 0%, TbPYK inhibitor -7%, LmPK inh 0%, Shiga toxin inh 20 and Cycloheximide cs -1.
`CCN(CC)c1ccc(/C=N/NC(=O)Cc2cccs2)cc1` gave SARS PLpro yeast -18%, TbPYK inhibitor 3%, NS1 inh -22%, LmPK inh 2%, Shiga toxin inh 31 and Cycloheximide cs 33*.
